This is an account of results in the supplement of paper PMC8183993.

Where “and” joins values, the source holds several entries; their conditions need not be identical. Equal entries are not always repeated. Structures can show the parent of a compound that is named as a salt. ± gives the standard deviation of the averaged measurements. Over roughly 3,200 compounds, “nuclei count (viability) relative to DMSO” has its median near 99; the lowest 2% begin near 16. For the sample, the lowest values were picked, then their nearest neighbours and some compounds at random.

The assay concerns U2OS. In words: nuclei count (viability) relative to DMSO (% of DMSO); higher = more viable cells. Conditions: 10 µM; 24 h. As for the experimental part: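 Primary image-based screen in U2OS cells: compounds at 10 uM for 24 h, then a 1 h o-propargyl-puromycin (OPP) pulse, click labelling, and high-throughput microscopy. Mean cytoplasmic OPP intensity and nuclei count were normalised to DMSO wells within each plate (DMSO = 100) and averaged over triplicate plates.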
As for `O=c1nc2ccccc2c2n1CC(CN1CCN(c3ccccc3)CC1)N2` (stereo not drawn), the nuclei count was 100. The result for `COc1cc2c(cc1OC)CN(CCc1ccc(NC(=O)c3cc(OC)c(OC)cc3NC(=O)c3cnc4ccccc4c3)cc1)CC2` [Tariquidar] reads 96.8. The figure for `CCCCC/C=C/C=C1/C(=O)C=C[C@@H]1C/C=C\CCCC(=O)O` [15-Deoxy-D12,14-prostaglandin J2] is 85.6; for `O=C(Nc1ccccc1-c1cn2c(CN3CCNCC3)csc2n1)c1cnc2ccccc2n1` it is 12.2. As for `O=[N+]([O-])c1cccc2c(Br)[nH]nc12` [3-Bromo-7-nitroindazole], the nuclei count amounted to 102.

In the case of `CCC(=O)OCN1C(=O)C=CC1=O`, the nuclei count is 109. As for `CN(CCOc1ccc(-c2ccc3c(c2)OCO3)cc1C(C)(C)C)CC(=O)O`, the nuclei count worked out at 98.

On to `COC(=O)[C@H](Cc1ccccc1)NC(=O)[C@@H](N)CC(=O)O` [Aspartame], for which the nuclei count amounted to 108. `COC[C@H](NC(=O)c1cnc(C)s1)C(=O)N[C@@H](COC)C(=O)N[C@@H](Cc1ccccc1)C(=O)[C@@]1(C)CO1` [Oprozomib (ONX 0912)] had a nuclei count of 11.1. In turn, `O=C(CCc1ccc(O)cc1)c1c(O)cc(O)cc1O[C@@H]1O[C@H](CO)[C@@H](O)[C@H](O)[C@H]1O` [Phlorizin (Phloridzin)] came in with a nuclei count of 82.5.

With `Oc1cc2c(c(Cl)c1O)CCNCC2c1ccccc1` (stereo not drawn), the nuclei count amounted to 91.2.

`O=C1CCc2c(ccc3ccccc23)O1` [Splitomicin] registered a nuclei count of 104 ± 5.1. The result for `CCCC[C@@H](C=O)NC(=O)[C@H](CC(C)C)NC(=O)OCc1ccccc1` [Calpeptin] reads 102 ± 1.9; that for `CC(C)C[C@@H](C=O)NC(=O)[C@H](CC(C)C)NC(=O)[C@H](CC(C)C)NC(=O)OCc1ccccc1`, 10.9 and 7.59; that for `CC(NC(=O)C(Cc1ccccc1)NC(=O)OCc1ccccc1)C(=O)CF` (stereo not drawn), 95. The result for `CC1C(=O)OC2C(O)C34C5CC(C(C)(C)C)C36C(OC(=O)C6O)OC4(C(=O)O5)C12O` (stereo not drawn) [Ginkgolide B] reads 95; that for `NCCCCCc1c[nH]cn1` [Impentamine dihydrobromide], 90.5.

For the compound `CN(Cc1ccccc1)C(=O)[C@H](Cc1ccc2ccccc2c1)NC(=O)[C@@H]1CCCN1C(=O)Nc1ccccc1[N+](=O)[O-]`, the nuclei count worked out at 100.

`OC(c1cc(C(F)(F)F)nc2c(C(F)(F)F)cccc12)C1CCCCN1` (stereo not drawn) [Mefloquine hydrochloride] gave a nuclei count of 10.7.

As to `Oc1ccc(OC2CCCCO2)cc1` (stereo not drawn) [Deoxyarbutin], the nuclei count came out at 91.1. The figure for `COC(=O)[C@@H]1CC2=CC(=O)CC[C@]2(C)[C@@]23O[C@@H]2C[C@@]2(C)[C@@H](CC[C@@]24CCC(=O)O4)[C@H]13` [Eplerenone] is 104 ± 3.6; for `CC(C)Oc1cc(Nc2nc(N[C@@H](C)c3ccc(F)cn3)ncc2Cl)n[nH]1` it is 52.7; for `Cc1cc(Nc2ncc(Cl)c(Nc3ccccc3S(=O)(=O)C(C)C)n2)c(OC(C)C)cc1C1CCNCC1` [Ceritinib (LDK378)] it is 14.7.
